Shown are actives, neighbours in structure and some others; about 2.6% of the full set was active somewhere.
Cruzain inh noDet: cruzain (T. cruzi) inhibition without detergent. AID 1476. 200,000 tested, 2.3% active. purified cruzain, Z-FR-AMC fluorescence, no detergent. P25779. Potency, µM, without a hit: max response, negative = inhibition, most hits filed as inhibitors;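 note: plate controls were enzyme without inhibitor for no effect and buffer without enzyme for full effect; nearly all actives have a fitted effect of over 40% in size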
Target sequence (P25779 123-467 limits assumed): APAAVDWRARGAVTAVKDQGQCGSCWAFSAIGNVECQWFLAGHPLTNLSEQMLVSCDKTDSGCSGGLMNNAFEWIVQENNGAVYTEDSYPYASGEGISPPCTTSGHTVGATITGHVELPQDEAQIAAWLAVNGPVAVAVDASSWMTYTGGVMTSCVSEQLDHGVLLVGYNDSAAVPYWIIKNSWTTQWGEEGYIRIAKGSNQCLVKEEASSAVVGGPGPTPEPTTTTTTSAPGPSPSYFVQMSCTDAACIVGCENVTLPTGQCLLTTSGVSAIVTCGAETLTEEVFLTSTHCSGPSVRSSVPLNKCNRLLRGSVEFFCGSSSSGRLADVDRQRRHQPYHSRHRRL
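Detergent-free condition (0.00005% Triton X-100) in acetate buffer pH 5.5 with DTT. 1.5 nM enzyme and compound were pre-mixed 15 min, then 2 uM Z-FR-AMC substrate added; reaction progress from fluorescence change between first and third reads (60 s).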
Cruzain inh Det: cruzain (T. cruzi) inhibition with detergent; P25779; purified cruzain, Z-FR-AMC fluorescence, 0.01% Triton; Potency, µM, inactives show max response, negative = inhibition, usual class: inhibitors; 200,000 tested, 0.43% active;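 note: plate controls were neutral wells for no effect and buffer without enzyme for full effect; nearly all actives have a fitted effect of over 40% in size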
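Z-FR-AMC hydrolysis (2 uM substrate) by cruzain (1.5 nM) monitored kinetically at ex 360/em 450 nm after 15 min room-temperature compound exposure; 0.01% Triton X-100, pH 5.5, 5 mM DTT.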
Active calls of the source: *; u = inconclusive. Calls come from the whole dose curve; as a rule, active = well fitted curve in the direction sought with a large enough effect; inconclusive = small, poorly fitted or top-dose-only effect, or another doubt; inactive = no such curve, though single readings can be large; an effect the other way counts as inactive or inconclusive. Potency is the fitted concentration of half-maximal effect.

SMILES	Cruzain inh noDet	Cruzain inh Det
CCOC(=O)C1=C(c2ccccc2)N=c2s/c(=C\c3ccco3)c(=O)n2C1c1cccs1 (configuration not stated)	u	-1%
COc1ccc(NC(=O)COC(=O)C(CC(C)C)N2C(=O)C3CC=CCC3C2=O)cc1Cl (configuration not stated)	10µM*	7.1µM*
CCN1C(C(=O)c2ccccc2)=C(Nc2ccccc2C)c2ccccc2S1(=O)=O	u	-7%
COc1ccccc1CNC(=O)CN1C(=O)CSc2ccc(S(=O)(=O)N(C)C)cc21	-6%	1%
Cc1cccc(-n2c(=O)c3ccccc3n(Cc3ccccc3)c2=O)c1	11%	-6%
CC(=O)c1cccc(NS(=O)(=O)c2ccc(N/C=C\C(=O)c3ccc(C)cc3)cc2)c1	-4%	4%
Cc1c(CNCCCc2ccccc2)c(C(=O)O)c(C)n1Cc1ccc(Cl)cc1	-2%	-3%
Cc1ccc(N2CC(NC(=O)c3cc4ccccc4o3)CC2=O)cc1C (configuration not stated)	-3%	-3%
CCOC(=O)c1sc(-c2ccccc2)cc1NC(=O)Nc1ccc([N+](=O)[O-])cc1	10µM*	-3%
COc1ccccc1C(=O)NC(=S)/C=C1/N(C)c2ccccc2C1(C)C	25µM*	14µM*
NC(N)=Nc1nc(CSCC/C(N)=N\S(N)(=O)=O)cs1	13µM*	25µM*
CCc1ccc(-c2csc3[n+]2CCN3C(C)=O)cc1	-21%	18µM*
COc1ccc(/C=C/c2nc(C#N)c(N3CCC(C(N)=O)CC3)o2)cc1OC	32µM*	u
COc1ccc(Cl)cc1Nc1ccc2cc(S(=O)(=O)N3CCCCC3)ccc2n1	25µM*	-1%
CC(C)c1ccc(N2C(=O)CC(Sc3ncn[nH]3)C2=O)cc1 (configuration not stated)	4µM*	4%
CN(C)c1ncc2nc(-c3ccc(Cl)cc3)c(=O)n(CCC#N)c2n1	4%	2%
COc1ccc2oc(=O)c(-c3csc(Nc4cccc(O)c4)n3)cc2c1	25µM*	-12%
Cc1ccc2cc(/C=N/NC(=O)[C@H](C)NC(=O)OC(C)(C)C)c(Cl)nc2c1	2%	-1%
N#CC1=C(N)n2c(s/c(=C\c3ccco3)c2=O)=C(C#N)C1c1ccco1 (configuration not stated)	-25%	-9%
Cc1nc2ccc(S(=O)(=O)CCC(=O)Nc3ccc(C(C)C)cc3)cc2s1	-4%	0%
Cc1[nH]c2ccccc2c1/C=N/Nc1ccc([N+](=O)[O-])cc1S(=O)(=O)Nc1ccc(Cl)cc1	5µM*	5%
Cc1ccc(NC(=O)CC2S/C(=N/N=C/C=C/c3ccccc3)NC2=O)cc1Cl (configuration not stated)	5µM*	-2%
CCCNC(=O)Cn1c(=O)n(CC2CCC(C(=O)NC)CC2)c(=O)c2sccc21 (configuration not stated)	-7%	-1%
CN(Cc1ccccc1)C(=O)c1ccc2c(c1)N(Cc1ccc(Cl)cc1)C(=O)c1ccccc1S2=O (configuration not stated)	-3%	1%
Cc1ccc(S(=O)(=O)/N=C2/C=C(C3C(=O)CC(C)(C)CC3=O)C(=O)c3ccccc32)cc1	-16%	-6%
SMILES	Cruzain inh noDet	Cruzain inh Det
CN(C)c1ncc2nc(-c3ccc(Cl)cc3)c(=O)n(Cc3ccc(F)cc3)c2n1	-7%	1%
COc1ccc(/C=C/c2nc3cc(-c4ccccc4)ccc3o2)cc1O	-8%	-1%
CNc1oc(-c2ccc(C)cc2)nc1P(=O)(c1ccccc1)c1ccccc1	-28%	11µM*
CCCCN(C)CCCNC(=O)C1CCN(c2nc3ccc(CC)cc3s2)CC1	3%	-5%
COc1cc(Cl)c(C)cc1NS(=O)(=O)c1c(C)nc2sccn2c1=O	-6%	-7%
Cc1cnn(C(=S)NCCc2ccccc2)c1	13µM*	16µM*
CCOC(=O)c1c(NC(=O)c2cc(=O)c3cc(C)cc(C)c3o2)sc(C)c1C	-9%	-1%
CCC1=C(OC(=O)N(CC)CC)N2C(=O)OC(=NCCOC)[C@]2(C)[C@H]2C1=CC[C@H]1C(=O)NC(=O)[C@H]12	22%	-1%
COc1ccc(/C=N/NC(=O)c2nc(Cl)c(Cl)c(N)c2Cl)cc1COc1ccccc1F	-8%	0%
Cc1cc(C(=O)CSc2nnc(-c3ccc(F)cc3)o2)c(C)n1CC1COc2ccccc2O1 (configuration not stated)	16µM*	6%
CCSc1nnc(NC(=O)c2cc(C)on2)s1	-11%	-1%
COC(=O)c1c(-c2cccs2)csc1NC(=O)COc1c(C)ccc(C)c1C	25µM*	-8%
CCc1ccc(NC(=O)c2cnn(-c3c(C)cccc3C)c2C2CCN(C(=O)OC(C)(C)C)CC2)cc1	-10%	-1%
COc1ccc(CCNC(=O)c2cnc3sc(N4CCCC4)nn3c2=O)cc1OC	-1%	-2%
O=C(CCCCCn1c(=O)c2sccc2n(CC(=O)Nc2cccc(Cl)c2)c1=O)NCc1ccc2c(c1)OCO2	-19%	-2%
CC(C)Oc1ccc(C(=O)N2CCN(CCc3ccccn3)CC2)cc1	1%	0%
CCc1ccc(NC(=O)CSc2nc(C)c(C(=O)Nc3ccc(Cl)cc3)c(-c3ccc(OC)cc3)c2C#N)cc1	7.9µM*	-2%
N#Cc1c[nH]n2c(NC3CCCC3)c(-c3cccc(Br)c3)nc12	u	-7%
O=[N+]([O-])c1cccc(C2=N[C@@H](Cc3ccccc3)CO2)c1	-22%	-1%
COc1cccc(NC(=O)Cn2cc(C#N)c3ccccc32)c1	1%	-4%
CCn1c2ccccc2c2cc(N)ccc21	7.9µM*	-2%
Cc1cc(C)nc(N/N=C/c2ccccc2)n1	-3%	-6%
NC(=O)CSc1ncc2c(n1)-c1ccccc1N(Cc1ccc(Cl)cc1)S2(=O)=O	-13%	3%
CCCN(CCC)CC(O)Cn1cc(/C=C/C(=O)c2ccc(OC)cc2)c2ccccc21 (configuration not stated)	2%	-12%
Cc1nnc(SCC(=O)Nc2nc(-c3ccccc3)cs2)n1N	-19%	4%
SMILES	Cruzain inh noDet	Cruzain inh Det
O=C1CSC(=S)N1/N=C/C=C/c1ccccc1	32µM*	u
CC(=O)c1ccc(NC(=O)c2cc3sccc3n2Cc2ccc(Cl)cc2)cc1	u	-4%
COc1cc(NC(=O)CSc2nccc(C)n2)c(C)cc1[N+](=O)[O-]	-3%	-5%
CCOc1ccccc1NC(=O)C1CCN(S(=O)(=O)c2ccc3[nH]c4c(c3c2)CCCCC4)CC1	13µM*	-2%
COc1ccc(-n2c(SCC(=O)N3CCC(C)CC3)nc3c([nH]c4ccccc43)c2=O)cc1	-11%	-2%
O=[N+]([O-])c1cccc(-c2ccc(/C=N/n3c(-c4ccccc4)n[nH]c3=S)o2)c1	16µM*	-4%
CCc1nnc(NC(=O)CSc2nc(-c3ccccc3)cc(-c3ccc(OC)cc3)c2C#N)s1	13µM*	-3%
CCc1cccc(-n2nnc(-c3nsc(NC(=O)c4cccs4)n3)c2C)c1	13%	3%
O=C1/C(=C/c2ccc([N+](=O)[O-])cc2)C=C(c2ccccc2)N1c1ccc(O)cc1	u	-6%
Cc1cc(C)cc(C(=O)Oc2coc(CSc3nnc(NC(=O)C4CC4)s3)cc2=O)c1	3%	-4%
CN(C)NC(=S)Nc1ccc(Cl)cc1	17%	6%
Cc1cc(C(=O)CSc2n[nH]c(-c3ccccc3F)n2)c(C)n1Cc1cccs1	16µM*	-8%
COc1ccc(NC(=O)CN(c2ccc([N+](=O)[O-])cc2)S(=O)(=O)c2ccccc2)c(OC)c1	-5%	-4%
Oc1oc(-c2ccco2)nc1C=Nc1ccccc1	-9%	-21%

Assay outcomes as filed in PubChem.
